Data on 20 compounds can be found in the supplement of paper PMC9262897, “Low-cost anti-mycobacterial drug discovery using engineered E. coli” (Nature Communications, 2022).

Each structure is given as a SMILES string. Counter-ions that a name gives are not always drawn. ± gives the standard deviation of the averaged measurements.

For the first assay, the system named is E. coli TESEC Mtb DapB. In words: growth (OD600 after 10 h); higher = more growth (less inhibition). Particulars: arabinose induction (level): High; compound 0.1 mM; raw OD600 reference: median of DMSO wells […], cell-free background 0.041. How it is done: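 TESEC E. coli strains in which the native enzyme is deleted and replaced by arabinose-inducible Mtb Asd, DapB, CysH or TrpD, each grown in its selective medium. Strains were screened against the Prestwick library at 0.1 mM and 1% DMSO in 384-well format at low and high arabinose induction. Growth is read as OD600 after 10 h in triplicate.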
On to `CN1CCN(C(c2ccccc2)c2ccccc2)CC1` [Cyclizine hydrochloride], for which the growth stood at 0.168 ± 0.0017.

Take `CCN(CC)C(=O)C1(c2ccccc2)CC1CN` (stereo not given) [Milnacipran hydrochloride]: the growth was determined as 0.203 ± 0.016.

In turn, `CC(C(=O)O)c1ccc2c(c1)Cc1cccnc1O2` (stereo not given) [Pranoprofen] yielded a growth of 0.192 ± 0.008.

In turn, `CCOC(=O)[C@H](CCc1ccccc1)N[C@@H](C)C(=O)N1Cc2ccccc2C[C@H]1C(=O)O` [Quinapril HCl] registered a growth of 0.155 ± 0.012.

The compound `CC(C)NC(=N)NC(=N)Nc1ccc(Cl)cc1` [Proguanil hydrochloride] had a growth of 0.207 ± 0.03.

`O=C(O)c1cccnc1Nc1cccc(C(F)(F)F)c1` [Niflumic acid] yielded a growth of 0.172 ± 0.0053.

In the case of `CNCCC=C1c2ccccc2C=Cc2ccccc21` [Norcyclobenzaprine], the growth is 0.186 ± 0.009.

Turning to `CC1(C)O[C@@H]2C[C@H]3[C@@H]4C[C@H](F)C5=CC(=O)C=C[C@]5(C)[C@H]4[C@@H](O)C[C@]3(C)[C@]2(C(=O)CO)O1` [Flunisolide], the growth is 0.214 ± 0.021.

As to `CNCCC(Oc1ccccc1OC)c1ccccc1` (stereo not given) [Nisoxetine hydrochloride], the growth is 0.149 ± 0.031.

Consider `COc1cc(C(=O)NCc2ccc(OCCN(C)C)cc2)cc(OC)c1OC` [Trimethobenzamide hydrochloride], for which the growth was 0.203 ± 0.021.

`CN(CCOc1ccc(NS(C)(=O)=O)cc1)CCc1ccc(NS(C)(=O)=O)cc1` [Dofetilide]: the growth was determined as 0.229 ± 0.041.

Compound `Nc1ccc(S(=O)(=O)Nc2ccnn2-c2ccccc2)cc1` [Sulfaphenazole] registered a growth of 0.163 ± 0.016.

On to `CCC[C@@H]1C[C@@H](C(=O)N[C@@H]([C@H]2O[C@H](SC)[C@H](O)[C@@H](O)[C@H]2O)[C@@H](C)O)N(C)C1` [Lincomycin hydrochloride], for which the growth is 0.172 ± 0.03.

`N=C(N)NCC1COC2(CCCCC2)O1` (stereo not given) [Guanadrel sulfate] showed a growth of 0.22 ± 0.023.

Consider `N=C(N)N/N=C/c1c(Cl)cccc1Cl` [Guanabenz acetate], for which the growth came to 0.194 ± 0.0026.

As for `Cc1ccc(C)c(OCCCC(C)(C)C(=O)O)c1` [Gemfibrozil], the growth turned out to be 0.161 ± 0.029.

`Cc1ccc(-c2ncc(Cl)cc2-c2ccc(S(C)(=O)=O)cc2)cn1` [Etoricoxib] displayed a growth of 0.204 ± 0.031.

`CN1CCC(=C2c3ccccc3C=Cc3ccccc32)CC1` [Cyproheptadine hydrochloride] displayed a growth of 0.175 ± 0.015.

The compound `Clc1ccc(C(Cn2ccnc2)OCc2c(Cl)cccc2Cl)c(Cl)c1` (stereo not given) [Isoconazole] displayed a growth of 0.0672 ± 0.015.

The compound `c1ccc2c(c1)CCCc1cc(NCCN3CCOCC3)nnc1-2` registered a growth of 0.179 ± 0.0094.

The same assay, now with this note: arabinose induction (level): Low; compound 0.1 mM; raw OD600 reference: median of DMSO wells 0.227, cell-free background 0.041.
The compound `CN1CCN(C(c2ccccc2)c2ccccc2)CC1` [Cyclizine hydrochloride] registered a growth of 0.196 ± 0.0017.

`CCN(CC)C(=O)C1(c2ccccc2)CC1CN` (stereo not given) [Milnacipran hydrochloride]: the growth came to 0.259 ± 0.026.

`CC(C(=O)O)c1ccc2c(c1)Cc1cccnc1O2` (stereo not given) [Pranoprofen]: the growth turned out to be 0.198 ± 0.013.

In the case of `CCOC(=O)[C@H](CCc1ccccc1)N[C@@H](C)C(=O)N1Cc2ccccc2C[C@H]1C(=O)O` [Quinapril HCl], the growth stood at 0.165 ± 0.0056.

Consider `CC(C)NC(=N)NC(=N)Nc1ccc(Cl)cc1` [Proguanil hydrochloride], for which the growth is 0.244 ± 0.016.

For the compound `O=C(O)c1cccnc1Nc1cccc(C(F)(F)F)c1` [Niflumic acid], the growth is 0.209 ± 0.022.

For the compound `CNCCC=C1c2ccccc2C=Cc2ccccc21` [Norcyclobenzaprine], the growth turned out to be 0.21 ± 0.0089.

As to `CC1(C)O[C@@H]2C[C@H]3[C@@H]4C[C@H](F)C5=CC(=O)C=C[C@]5(C)[C@H]4[C@@H](O)C[C@]3(C)[C@]2(C(=O)CO)O1` [Flunisolide], the growth was 0.241 ± 0.01.

For the compound `CNCCC(Oc1ccccc1OC)c1ccccc1` (stereo not given) [Nisoxetine hydrochloride], the growth is 0.2 ± 0.018.

Consider `COc1cc(C(=O)NCc2ccc(OCCN(C)C)cc2)cc(OC)c1OC` [Trimethobenzamide hydrochloride], for which the growth amounted to 0.253 ± 0.018.

The compound `CN(CCOc1ccc(NS(C)(=O)=O)cc1)CCc1ccc(NS(C)(=O)=O)cc1` [Dofetilide] yielded a growth of 0.241 ± 0.032.

`Nc1ccc(S(=O)(=O)Nc2ccnn2-c2ccccc2)cc1` [Sulfaphenazole] registered a growth of 0.174 ± 0.03.

`CCC[C@@H]1C[C@@H](C(=O)N[C@@H]([C@H]2O[C@H](SC)[C@H](O)[C@@H](O)[C@H]2O)[C@@H](C)O)N(C)C1` [Lincomycin hydrochloride]: the growth amounted to 0.179 ± 0.043.

Consider `N=C(N)NCC1COC2(CCCCC2)O1` (stereo not given) [Guanadrel sulfate], for which the growth is 0.227 ± 0.039.

Regarding `N=C(N)N/N=C/c1c(Cl)cccc1Cl` [Guanabenz acetate], the growth turned out to be 0.258 ± 0.065.

As for `Cc1ccc(C)c(OCCCC(C)(C)C(=O)O)c1` [Gemfibrozil], the growth came out at 0.195 ± 0.055.

`Cc1ccc(-c2ncc(Cl)cc2-c2ccc(S(C)(=O)=O)cc2)cn1` [Etoricoxib] showed a growth of 0.261 ± 0.029.

`CN1CCC(=C2c3ccccc3C=Cc3ccccc32)CC1` [Cyproheptadine hydrochloride] gave a growth of 0.192 ± 0.011.

As for `Clc1ccc(C(Cn2ccnc2)OCc2c(Cl)cccc2Cl)c(Cl)c1` (stereo not given) [Isoconazole], the growth is 0.0666 ± 0.02.

For `c1ccc2c(c1)CCCc1cc(NCCN3CCOCC3)nnc1-2`, the growth is 0.2 ± 0.013.
